HP1b chromo inh: HTS for Inhibitors of HP1-beta Chromodomain Interactions with Methylated Histone Tails | Chromobox protein homolog 1 (Homo sapiens), P83916 | AlphaScreen HP1-beta / biotin-H3K9me3 peptide binding | Potency, µM (series often up to 114 µM), inactives show top-dose activity change, negative = inhibition, most hits filed as inhibitors | 390,000 tested, 0.56% active | AID 540317, 2011; note: nearly all actives have a fitted effect of over 70% in size
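Compound inhibition of the preformed complex between 50 nM HP1-beta and 50 nM biotinylated H3K9me3 peptide was read by AlphaScreen. Buffer was PBS pH 7.4 with 0.01% Tween-20. Incubations ran 30 min at room temperature, with 10 ug/mL donor/acceptor beads.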
BAZ2B inh: qHTS Assay for Inhibitors of BAZ2B. 360,000 tested, 4.4% active. Potency, µM (doses to about 114 µM), for inactives: at the highest dose activity change, negative = inhibition, hits mostly inhibitors. AlphaScreen BAZ2B-H3K14Ac peptide displacement. AID 504333, 2011; note: % is set by controls: 0 for no effect and ±100 for the full control effect; nearly all actives have a fitted effect of over 60% in size
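BAZ2B 50 nM plus b-H3(5-23)K14Ac 50 nM, PBS pH 7.4/0.01% Tween-20, 30 min RT; compound added (max 110 uM), 30 min RT; streptavidin donor/Ni-chelate acceptor beads 10 ug/mL final, 20 min dark; AlphaScreen read.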
JMJD2A Tudor: qHTS Assay for Inhibitors of JMJD2A-Tudor Domain. Lysine-specific demethylase 4A (Homo sapiens), O75164. AlphaScreen JMJD2A-Tudor / H3K4me3 peptide binding. Potency, µM (highest dose often 114 µM), inactives show at the top dose activity change, negative = inhibition, most hits filed as inhibitors. 390,000 tested, 4.4% active; note: % is set by controls: 0 for no effect and ±100 for the full control effect; nearly all actives have a fitted effect of over 50% in size
G9a block: qHTS Assay for Inhibitors of Histone Lysine Methyltransferase G9a; Histone-lysine N-methyltransferase EHMT2 (Homo sapiens), Q96KQ7; G9a H3K9 monomethylation, AlphaScreen, 2 h; Potency, µM (series often up to 102 µM), without a hit: at the top dose activity, negative = inhibition, hits mostly inhibitors; 350,000 tested, 8.8% active; AID 504332, 2011; note: % is set by controls: 0 for no effect and ±100 for the full control effect; nearly all actives have a fitted effect of over 75% in size
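Step 1: enzyme (final 20 nM) with compound, 15 min RT. Step 2: substrate peptide 500 nM and SAM 20 uM, 2 h RT. Step 3: anti-H3K9me1 antibody and AlphaScreen beads, 10 min, then plate read.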
L3MBTL1 inh: qHTS Assay for the Inhibitors of L3MBTL1 | Lethal(3)malignant brain tumor-like protein 1 (Homo sapiens), Q9Y468 | AlphaScreen L3MBTL1–H3K9me1 peptide binding | Potency, µM (doses to about 57.1 µM), for inactives: top-dose activity, negative = inhibition, hits mostly inhibitors | 230,000 tested, 0.66% active; note: % is set by controls: 0 for no effect and ±100 for the full control effect; nearly all actives have a fitted effect of over 60% in size
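AlphaScreen proximity signal between nickel-chelate acceptor and streptavidin donor beads (final 10 ug/mL) reports binding of 50 nM L3MBTL1 to 75 nM biotin-H3 K9me1 peptide; complex incubated with compounds 30 min at room temperature; cefsulodin titration as control.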
Active calls of the source: *; u = inconclusive; x = not tested or not shown; [ ] = dose if it differs, or a comment. The list is not random: actives were taken first. Their share in the collection is about 11%. Calls come from the whole dose curve; as a rule, active = well fitted inhibition curve with a large enough effect; inconclusive = small, poorly fitted or top-dose-only effect; inactive = no such curve, though single readings can be large or run the other way. Potency is the fitted concentration of half-maximal effect.

SMILES	HP1b chromo inh	BAZ2B inh	JMJD2A Tudor	G9a block	L3MBTL1 inh
COc1ccc(NS(=O)(=O)c2cc3c(cc2C)N(C)CCO3)cc1	-12%	50µM*	u	11%	-6%
O=C(CSc1ccc(Cl)cc1)Nc1cccc(-c2nnc(-c3ccco3)o2)c1	11%	0%	-12%	25%[59 µM]	2%
COc1ccc(-c2nc(C)c(CCNC(=O)C(=O)Nc3cc(C)cc(C)c3)s2)cc1OC	11%[57 µM]	-1%	-4%	9%[59 µM]	x
CCOc1ccccc1NC(=O)CSC1=Nc2ccccc2C2=NC(CC(=O)NC3CCCCC3)C(=O)N12 (centres undefined)	20%	-32%	-14%	-23%[59 µM]	x
O=C(c1cccc(Cl)c1)N1CCn2c1nc1ccccc12	11%	-14%	-7%	19%	-1%
COc1cccc(CNC(=O)CCc2c(C)nc3c(c2C)c(=O)n(C)c(=O)n3C)c1	17%	u	-11%	-36%[59 µM]	x
CC(C)c1ccc(Nc2nc(CC(=O)O)cs2)cc1	-13%	-29%	-32%	40µM*	x
COc1ccccc1CNN	-2%	u	40µM*	25µM*	x
O=C(/C=C/c1ccccc1)c1ccc2c(c1)OCO2	72%	12%	22%	34%	0%
Cc1ccc(CNC(=O)CN2C(=O)CCn3nc(-c4ccccc4)cc32)cc1	12%	-1%[57.1 µM]	-12%	-6%[59 µM]	x
CNC1=C(N(C(C)=O)c2ccc(Br)cc2)C(=O)c2ccccc2C1=O	-10%	u	-23%	u	-10%
CCn1nnnc1NCc1ccc(SC)cc1	29%	7%	-6%	16%[59 µM]	3%
COc1cccc(C2C(=O)N(C3CCCCC3)CC(=O)N2Cc2ccc(Cl)cc2)c1 (centres undefined)	36%	-3%	4%	-1%[59 µM]	x
Cc1ccc(-n2ncc(C(=O)NCCc3ccsc3)c2C2CCN(C(=O)OC(C)(C)C)CC2)c(C)c1	24%	0%[57.1 µM]	-30%	-28%[59 µM]	x
Cc1c(Cc2ccccc2)sc(NC(=O)/C=C/c2cccc3ccccc23)c1C(N)=O	-3%	-11%	40µM*	20µM*	8%
Cc1ccc(C)c(NCc2n[nH]c(=S)n2-c2ccccc2)c1	-5%	-2%	u	x	6%
C=CCN1C(=O)C(O)(CC(=O)c2ccc(-n3cccc3)cc2)c2ccccc21 (centres undefined)	u	50µM*	u	u	u
CC(=O)N1CCc2c(sc3c2c(=O)n(-c2ccccc2C)c(=O)n3CC(=O)Nc2ccccc2)C1	2%	-1%	-22%	-2%[59 µM]	x
Cc1[nH]c2ccccc2c1CN1CCC(Cc2ccccc2)CC1	u	45µM*	0.79µM*	14µM*	1%
N#CC1(NC(=O)COc2ccccc2[N+](=O)[O-])CCCCC1	u	5%	20µM*	18µM*	-1%
O=C(O)CC/C(=N/NC(=O)c1cn(-c2ccccc2)nc1-c1ccccc1)C(=O)O	14%	u	u	35µM*	1%
O=C(CCS(=O)(=O)c1ccc(F)cc1)Nc1nc(-c2ccncc2)cs1	u	-24%	-35%	7.9µM*	x
COC(=O)C1CCN(C(=O)COC(=O)c2cccc(NS(=O)(=O)c3ccccc3)c2)CC1	12%	6%	-8%	u	8%
COc1ccc(CCNC(=O)CC2Nc3ccccc3NC2=O)cc1 (centres undefined)	38%	u	-13%[57.1 µM]	-7%[59 µM]	-17%
NC(=O)c1cc[n+](CC2=C(C(=O)[O-])N3C(=O)[C@@H](NC(=O)Cc4cccs4)[C@@H]3SC2)cc1	x	x	x	7.9µM*	x
SMILES	HP1b chromo inh	BAZ2B inh	JMJD2A Tudor	G9a block	L3MBTL1 inh
CCn1c(CCn2ccnc2C)n[nH]c1=S	23%	3%	22µM*	u	4%
C(=N\N(c1ccccc1)c1ccccc1)/c1ccc(N2CCOCC2)s1	u	u	u	13µM*	-20%
CC1(C)CC(=O)C(N=Nc2cccc([N+](=O)[O-])c2)=C(O)C1	-21%	u	u	50µM*	-9%
Cn1c(=O)c2ncn(CC(=O)Nc3ccc(N4CCOCC4)cc3)c2n(C)c1=O	12%	-4%	-6%	14µM*	x
CC(CNC(=O)CN1C(=O)COc2ccc(S(=O)(=O)N3CCCCCC3)cc21)c1ccccc1 (centres undefined)	28%	u	-12%	-27%[59 µM]	x
O=C(Nc1ccccc1)c1nnsc1S(=O)c1ccc(Cl)cc1 (centres undefined)	-32%	-36%	u	u	0%
Fc1ccccc1OCCCN1CCOCC1	u	u	4.5µM*	u	x
O=C(CSc1ccc([N+](=O)[O-])cc1)NNC(=O)c1ccccc1F	5%	-17%	-23%	50µM*	x
Cc1cccc(N2CCN(Cc3nc(-c4cccc(Oc5ccccc5)c4)oc3C)CC2)n1	u	u	45µM*	40µM*	u
O=C(O)c1ccc(COc2ccc3ccccc3c2/C=C2/NC(=O)N(c3ccccc3)C2=O)cc1	8%	-36%	-35%	x	-6%
OCCC1CCCCN1CC(O)COCc1ccc(Cl)cc1 (centres undefined)	u	u	22µM*	u	x
CO/N=C(\C(=O)O)c1csc(NN=C(C)C)n1	u	-19%	22µM*	22µM*	-6%
CC(C)c1nn2c(=O)cc(COC(=O)c3cccc(NC(=O)CCc4ccccc4)c3)nc2s1	26%	-11%	4%	3%[12.7 µM]	x
CCN(c1ccccc1)S(=O)(=O)c1nnc(NC(=O)COc2cccc(C)c2)s1	45%	-22%	-5%	0%[59 µM]	x
CC(Cc1ccccc1)(NC(=O)CN)c1ccccc1 (centres undefined)	x	79µM*	x	18%[59 µM]	x
Cc1ccc(CNc2ccc3c(c2)nc(C)n3C)cc1	-5%	u	-34%	25µM*	-23%
CCC(CO)Oc1cc(NCc2ccc(Cl)cc2Cl)c2ncn(C(C)C)c2c1 (centres undefined)	-18%	x	40µM*	x	-25%
COCc1cc(=O)n2c(-c3ccc(C)cc3)n[nH]c2n1	34%	5%	-19%	18%	-10%
COc1cccc(NC=C2C(=O)OC(C)(C)OC2=O)c1	19%	0%	-4%	22%	2%
CC(C)N1C/C(=C/c2ccsc2)C(=O)/C(=C/c2ccsc2)C1	-13%	45µM*	u	u	-13%
CCN(CC)c1ccc(C=Nc2ccc(C)cc2C)c(O)c1	33%	-15%	-10%	x	10%
CCC(C)Sc1nc2c(c(=O)[nH]c(=O)n2C)n1CC(O)COc1ccccc1C (centres undefined)	-32%	9%	-19%[57.1 µM]	5.6µM*	-4%
Cc1nn(CC(=O)Nc2ccc(C(C)C)cc2)c(=O)c2c(C)n(-c3ccc(Cl)cc3)nc12	20%[57 µM]	5%	-4%	12%[59 µM]	x
Nc1ccc(S(=O)(=O)NCc2ccccc2)cc1	x	x	x	1%[12.7 µM]	x
O=C(Nc1nnc(-c2cccs2)s1)c1cccc(F)c1	23%	-20%	-9%	32µM*	0%
